From PubChem BioAssay
A selection: hits, their analogues and other compounds. The true share with any hit is near 6.3%.
ATXN viability: reduces viability in counter-screen for ATXN expression inhibitors; S2 cells (HEK-293 line with an ATXN2-luciferase reporter) viability, CellTiter-Fluor protease fluorescence, 24 h; Potency, µM (highest dose often 56.7 µM), actives largely listed as cytotoxic; 400,000 compounds, 0.49% hits; further: nearly all actives have a fitted effect of over 40% in size
HepG2 viability: HepG2 cytotoxicity, counter-screen for TGF-b inhibitors. HepG2 CAGA-GFP viability, ATP luminescence, 18 h. Potency, µM (series often up to 46.1 µM), for inactives: at the highest dose activity change, negative = cytotoxicity, actives largely listed as cytotoxic. 410,000 compounds, 0.76% hits
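HepG2 CAGA-GFP cells (1000/well, DMEM with 1% FBS) received compound, then TGF-beta at 500 pg/mL final, and were incubated 18 hours at 37 degrees C. Viability was read by CellTiter-Glo luminescence. Media-only wells were set as complete cell-killing and DMSO as no toxicity.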
RORgamma inh: blocks mouse ROR gamma transcriptional activity; Drosophila S2 Gal4-RORgamma UAS-luciferase reporter, 20 h; 310,000 compounds, 5.4% hits; Potency, µM (top dose mostly 53.6 µM), for the others: top-dose activity change, negative = inhibition, actives largely listed as inhibitors; AID 2551; P51450; further: on the % scale 0 is the no-effect control and ±100 the full control effect; nearly all actives have a fitted effect of over 60% in size
Target sequence (P51450 whole entry, looked up, the tested form may be a part): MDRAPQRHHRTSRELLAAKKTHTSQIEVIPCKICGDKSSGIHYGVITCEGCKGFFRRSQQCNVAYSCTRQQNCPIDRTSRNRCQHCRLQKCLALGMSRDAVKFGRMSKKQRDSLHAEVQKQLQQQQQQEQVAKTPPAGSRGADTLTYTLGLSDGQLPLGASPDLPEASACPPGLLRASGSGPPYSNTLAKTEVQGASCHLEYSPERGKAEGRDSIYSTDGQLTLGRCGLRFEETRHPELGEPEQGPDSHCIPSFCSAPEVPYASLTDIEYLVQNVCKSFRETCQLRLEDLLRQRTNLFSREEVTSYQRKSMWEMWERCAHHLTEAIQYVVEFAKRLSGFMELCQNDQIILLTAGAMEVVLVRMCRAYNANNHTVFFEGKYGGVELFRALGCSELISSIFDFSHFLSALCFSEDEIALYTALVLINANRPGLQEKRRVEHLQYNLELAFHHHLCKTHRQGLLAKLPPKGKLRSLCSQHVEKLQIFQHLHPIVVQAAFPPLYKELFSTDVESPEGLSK
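Drosophila Schneider cells stably carrying a metallothionein-driven Gal4 DBD–ROR gamma fusion and a UAS-Photinus luciferase reporter were exposed to compound for 1 hr, then induced with copper sulfate (700 uM final) for 20 hr at ambient temperature before luminescence reading.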
TGFb inhibitor: blocks TGF-b signaling | 410,000 compounds, 1.2% hits | Potency, µM (series often up to 46.1 µM), for inactives: at the highest dose activity, negative = inhibition, usual class: inhibitors | HepG2 CAGA-GFP TGF-b/SMAD3 reporter, GFP fluorescence, 18 h; TGF-beta stimulated, 500 pg/mL final; further: on the % scale 0 is the no-effect control and ±100 the full control effect; nearly all actives have a fitted effect of over 65% in size
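HEPG2 CAGA-GFP cells (1000/well, DMEM with 1% FBS) were pre-incubated 2 h at 37 degrees C, given compound by pin tool, then stimulated with TGF-beta at 500 pg/mL final for 18 h before per-cell GFP fluorescence imaging.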
ATXN2 expr inh: ATXN2 expression inhibition. HEK-293 ATXN2-luciferase reporter, luminescence, 24 h. Potency, µM (series often up to 57 µM), for the others: at the top dose activity change, negative = inhibition, most hits filed as inhibitors. 360,000 compounds, 0.72% hits. AID 1745845; further: on the % scale 0 is the no-effect control and ±100 the full control effect; nearly all actives have a fitted effect of over 55% in size
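qHTS (up to 57 uM final) was run with 24 h compound exposure of reporter cells at 37 °C. Each well was multiplexed: SteadyGlo luminescence measured ATXN2-luciferase expression after a fluorogenic Gly-Phe-AFC viability readout (25 uM final).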
Gal4-VP16 FLuc: Gal4-VP16 reporter inhibition counter-screen; Drosophila S2 Gal4-VP16 UAS-luciferase, luminescence, 20 h; Potency, µM (series often up to 53.6 µM), without a hit: top-dose activity, negative = inhibition, actives largely listed as inhibitors; 310,000 compounds, 3.5% hits; AID 2546;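 further: Gal4-VP16 expression switched on by copper sulfate through the metallothionein promoter; on the % scale 0 is the no-effect control and ±100 the full control effect; nearly all actives have a fitted effect of over 50% in size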
An asterisk follows results filed as active; i = inactive; ? = inconclusive; . = no result shown; [ ] = another dose, or the depositor's remark. The call rests on the fitted dose curve; in most records, active means well fitted curve in the direction sought with a large enough effect; inconclusive means small, poorly fitted or top-dose-only effect, or another doubt; inactive means no such curve, though single readings can be large; an effect the other way counts as inactive or inconclusive. Potency means the concentration at half of the fitted maximal effect.

SMILES	ATXN viability	HepG2 viability	RORgamma inh	TGFb inhibitor	ATXN2 expr inh	Gal4-VP16 FLuc
CCOC(=O)/C(=N\Nc1ncnc2ccccc12)c1ccc(C)cc1	i	-11%	5.6µM*	-15%	-32%	13µM*
Cc1c(C(=O)N2CCC(C)CC2)c(S(=O)(=O)N2CCN(c3cccc(Cl)c3)CC2)c(C)n1C	.	-19%	.	-12%	.	.
Nc1nc(SCc2ccc(Cl)cc2)ns1	i	-1%	-35%	-5%	53%	7.1µM*
CCC(C)Nc1nc(-c2cccc(OC)c2O)nc2ccccc12 (stereo not drawn)	?	-9%	16%	?	?	-14%
Cc1cccc(NC(=S)NCCSc2ccc(Cl)cc2)c1	i	2.5µM*	3.2µM*	?	-19%	7.1µM*
O=C(Nc1ccc(N2CCCC2)c(Cl)c1)c1ccc2c(c1)OCCO2	i	-14%	.	?	19%	.
COc1ccc(NC(=O)CSc2oc(-c3ccco3)nc2S(=O)(=O)c2ccc(Br)cc2)c(OC)c1	i	0%	.	9%	-10%	.
Fc1ccccc1NC(=S)NC1CCCC1	i	-14%	11µM*	?	.	?
CC(C)OC(=O)[C@@H]1CC[C@H](C)[C@@H](CCC[C@@H]2CC=C[C@H](CC#N)O2)O1	.	.	?	.	.	4%
CC1(C)N=C(N)NC(=NCCCOc2ccc([N+](=O)[O-])cc2)N1	i	-11%	.	6%	15%	.
CCOC(=O)c1[nH]c(C)c(C(=O)OCC)c1C	i	20%	-3%	?	38%	3%
COc1ccc(C(O)c2nc3ccccc3n2C)cc1OC (stereo not drawn)	i	-6%	-35%	-8%	-10%	6.3µM*
COCCN1CCN(C(=O)c2cnn(-c3ncc4c(n3)-c3ccc(OC)cc3CC4)c2C2CC2)CC1	i	.	.	.	.	.
O=C(NNC1=C(C(=O)C(F)(F)F)CCC1)c1ccc(Br)cc1	?	10µM*	?	16µM*	?	?
COc1ccc(C)cc1S(=O)(=O)N1CCC(C(=O)NC2CCCC2)CC1	i	-47%	-15%	-24%	-13%	0%
CC(C)CC1NC(=O)c2cccnc2-n2c1nc1ccccc1c2=O (stereo not drawn)	i	-21%	.	3%	1%	.
CCC(=O)C1=C(c2ccccc2)N(C(=O)CC)n2c(nnc2-c2ccccc2)S1	.	-2%	.	-2%	.	.
COc1ccc(Cl)cc1NC(=O)C1CCN(S(C)(=O)=O)CC1	i	8%	0%[1.91 µM]	5%	-3%	-2%
O=C1NC(Cc2ccc(O)cc2)c2nc3cc(F)ccc3c(=O)n2-c2cc3ccccc3cc21 (stereo not drawn)	?	-21%	.	20µM*	?	.
CCS(=O)(=O)N1CCc2cc(C(=O)N3CCN(c4cccc(C(F)(F)F)c4)CC3)ccc21	?	-32%	.	11µM*	?	.
C1=Cc2ccccc2/C1=C\c1cc[cH-]c1.[Fe+2].c1cc[cH-]c1	.	1%	.	?	.	.
Cc1c(C(=O)N2CC3CCC2C3)sc2ncnc(NCc3ccco3)c12 (stereo not drawn)	i	.	.	.	.	.
COc1ccc(Br)cc1C1NC(c2ccc3c(c2)OCO3)=CC(c2ccccc2O)N1 (stereo not drawn)	.	-32%	.	?	.	.
CCCCS(=O)(=O)c1oc(-c2cccs2)nc1S(=O)(=O)c1ccc(F)cc1	.	5.6µM*	.	5µM*	.	.
COc1ccc(CC(=O)Nc2ccc(OC(C)=O)cc2C(=O)O)cc1	i	1.1µM*	0%	0%	.	-3%
SMILES	ATXN viability	HepG2 viability	RORgamma inh	TGFb inhibitor	ATXN2 expr inh	Gal4-VP16 FLuc
O=Cc1s/c(=N\S(=O)(=O)c2ccccc2)n(CCCCl)c1Cl	5µM*	8.9µM*	5µM*	4µM*	?	?
O=c1cc(-c2ccccc2Cl)oc2cccc(O)c12	i	-15%	27%[96.6 µM]	-3%	5%	-3%[96.6 µM]
CCOc1cc(NC(=S)NCCOC)c(OCC)cc1NC(=O)c1cccs1	i	-5%	14µM*	2%	-9%	?
O=C(Oc1c(Cl)cc(Cl)c2cccnc12)c1cccc([N+](=O)[O-])c1	i	-5%	0.28µM*	?	20µM*	.
O=C(C[n+]1ccccc1)N/N=C/c1cc(Br)cc(Br)c1O	.	3%	-38%	-26%	-31%	-22%
C=C1CC/C=C(\C)CC[C@@H]2[C@@H]1CC2(C)C	.	.	14%	.	.	-1%
Cc1nc(Nc2ccccc2)sc1-c1ccccc1	i	-72%	11µM*	?	160%	11µM*
C=C(C)C(O)/C=C/c1ccccc1OC (stereo not drawn)	.	.	8%[10 µM]	.	.	0%[10 µM]
Cc1sc2ncnc(N(C)Cc3ccco3)c2c1C	i	-1%	12%	-3%	-11%	-20%
Cc1cccc(NC(=O)c2cc3ccccc3oc2=O)c1	i	0%	2.8µM*	-3%	.	?
CCC(C)NC(=O)c1ccc2c(c1)N=C(C)c1cc(C)ccc1S2 (stereo not drawn)	?	-22%	.	7.1µM*	-19%	.
COc1ccc(OC)c(NC(=O)Cn2c(=O)n(-c3cccc(C)c3)c(=O)c3c2c2cc(C)ccc2n3C)c1	i	-19%	.	-19%	0%	.
CCOC(=O)C1Oc2ccccc2C(c2ccccc2)=C1C(C)=O (stereo not drawn)	.	.	-11%	.	.	-5%
COc1cnc(-c2ccccn2)nc1Oc1ccccc1Cl	i	-16%	2.2µM*	-15%	1%	13µM*
COc1ccc(-n2nc(C(=O)N3CCN(c4ccccc4OC)CC3)c3c4ccccc4n(C)c3c2=O)cc1	i	-7%	.	13%	3%	.
COc1ccc(C2CC(=O)Oc3c(C(CCN4CCCC(C)C4)c4ccc(N(C)C)cc4)c(OC)cc(OC)c32)cc1 (stereo not drawn)	8.9µM*	-22%	-6%	-6%	-1%	-3%
S=C(Nc1ccc(Oc2ccccc2)cc1)N1CCOCC1	i	14%	-22%	26%	27%	-2%
CC(=O)N(C)c1ccc(NC(=S)NC(=O)/C=C/c2ccco2)cc1	i	0%	10µM*	3%	31%	-29%
O=C(N/N=C/c1cccc(Oc2ccccc2)c1)c1ccncc1	i	-3%	?	-20%	-21%	?
C=CCOC(=O)C1=C(C)NC(C)=C(C(=O)OCC=C)C1/C=C/c1ccccc1	i	13µM*	?	?	-19%	-14%
CN(c1ccc(F)cc1)S(=O)(=O)N1CCCC(C(=O)NCc2cccc(Br)c2)C1 (stereo not drawn)	.	-54%	.	8.9µM*	.	.
Fc1ccc(/C=N/n2c(-c3cccs3)n[nH]c2=S)cc1	i	6%	2µM*	-9%	-18%	4µM*
